Experimental data as given in PubChem BioAssay (NCATS).
Results filed as inconclusive are left out. Active and inactive are the calls of the source. Calls follow the shape of the dose curve; as a rule, active = well fitted curve in the direction sought with a large enough effect; inconclusive = small, poorly fitted or top-dose-only effect, or another doubt; inactive = no such curve, though single readings can be large; an effect the other way counts as inactive or inconclusive. Non-standard residues stand in square brackets, D forms with d. Residues, ends and D or L forms follow the SMILES beside them. *: point of attachment. Sta = CC(C)C[C@H](N)[C@@H](O)CC(=O)O; Isovaleryl = CC(C)CC(=O)*

What was measured:
[1] = Quantitative High-Throughput drug screen in 47 multiple myeloma cell lines against the NCATS MIPE library collection: ARP1_JJKsccF8 cell viability assay (AID 1918928; also: nearly all actives have a fitted effect of over 40% in size; also: potency is read from the fitted curve at half-maximal effect)
How it was run: (§1)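 ATP readout (CellTiter-Glo), 48 h drug incubation, 37 °C/5% CO2, 500 cells per well; normalisation to DMSO (100%) and media-only (0%) controls.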

[2] = Quantitative High-Throughput drug screen in 47 multiple myeloma cell lines against the NCATS MIPE library collection: ARD_JJKsccE7 cell viability assay (AID 1918929; also: potency is read from the fitted curve at half-maximal effect)
How it was run: (§2)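 CellTiter-Glo ATP luminescence gave viability after 48 h compound treatment at 37C of 500 multiple myeloma cells per well. Normalisation used DMSO-only wells as 100% and media-only wells as 0% viability; primary qHTS of approved and investigational drugs.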

[3] = Quantitative High-Throughput drug screen in 47 multiple myeloma cell lines against the NCATS MIPE library collection: Karpas620_DSMZ cell viability assay (AID 1918959); also: nearly all actives have a fitted effect of over 30% in size; also: potency is read from the fitted curve at half-maximal effect
How it was run: (§3)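 Myeloma cell lines, 500 cells per well, exposed to MIPE 4.0 library compounds for 48 h at 37C, 5% CO2. Viability from ATP by CellTiter-Glo luminescence; normalised to DMSO (100%) and media-only (0%) wells.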

[4] = Quantitative High-Throughput drug screen in 47 multiple myeloma cell lines against the NCATS MIPE library collection: KMM1_JCRB cell viability assay (AID 1918960); also: nearly all actives have a fitted effect of over 30% in size; also: potency is read from the fitted curve at half-maximal effect
How it was run: as §1

[5] = Quantitative High-Throughput drug screen in 47 multiple myeloma cell lines against the NCATS MIPE library collection: Karpas417_ECACC cell viability assay (AID 1918961); settings: Karpas417 myeloma viability, CellTiter-Glo ATP luminescence, 48 h; viability (% of DMSO): at 45.8 µM (top of the series)
How it was run: as §3

[6] = Quantitative High-Throughput drug screen in 47 multiple myeloma cell lines against the NCATS MIPE library collection: KHM11_PLB cell viability assay (AID 1918962); also: nearly all actives have a fitted effect of over 35% in size; also: potency is read from the fitted curve at half-maximal effect
How it was run: as §3

[7] = Quantitative High-Throughput drug screen in 47 multiple myeloma cell lines against the NCATS MIPE library collection: JIM3_ECACC cell viability assay (AID 1918963; also: nearly all actives have a fitted effect of over 35% in size; also: potency is read from the fitted curve at half-maximal effect)
How it was run: as §3

[8] = Quantitative High-Throughput drug screen in 47 multiple myeloma cell lines against the NCATS MIPE library collection: JIM1_ECACC cell viability assay (AID 1918964; also: potency is read from the fitted curve at half-maximal effect)
How it was run: as §2

[9] = Quantitative High-Throughput drug screen in 47 multiple myeloma cell lines against the NCATS MIPE library collection: INA6_PLB cell viability assay (AID 1918965; also: nearly all actives have a fitted effect of over 55% in size; also: potency is read from the fitted curve at half-maximal effect)
How it was run: as §3

[10] = Quantitative High-Throughput drug screen in 47 multiple myeloma cell lines against the NCATS MIPE library collection: JJN3_DSMZ cell viability assay (AID 1918966; also: nearly all actives have a fitted effect of over 50% in size; also: potency is read from the fitted curve at half-maximal effect)
How it was run: as §2

Measured: Potency

c1cnc2cc3c(cc2n1)C1CNCC3C1
not listed: [10]
inactive: all other assays above

Oc1ccc2ccccc2c1SSc1c(O)ccc2ccccc12
active: [1] 23.5 µM | [2] 16.6 µM | [3] 10.5 µM | [4] 23.5 µM | [6] 20.9 µM | [7] 18.7 µM | [8] 14.8 µM | [9] 5.9 µM | [10] 7.43 µM

CCCCCCCCCCCCCCCCCCCCCCO
inactive: [1] | [2] | [3] | [4] | [7] | [9]

Nc1ccc(S(N)(=O)=O)cc1
inactive: [1] | [2] | [3] | [4] | [7] | [9]

Cc1nc2n(c(=O)c1CCN1CCC(c3noc4cc(F)ccc34)CC1)CCCC2
not listed: [8] | [10]
inactive: all other assays above

S=c1nc[nH]c2nc[nH]c12
inactive: [3] | [6]
active: [1] 2.35 µM | [2] 2.35 µM | [4] 4.69 µM | [7] 16.6 µM | [9] 1.87 µM

CN(c1nccc(=O)[nH]1)C1CCN(c2nc3ccccc3n2Cc2ccc(F)cc2)CC1
active: [9] 23.5 µM
inactive: [1] | [2] | [3] | [4]

CNC[C@H](O)c1ccc(O)c(O)c1
inactive: [2] | [3] | [4] | [6]
active: [1] 15.2 µM | [7] 38.2 µM

CC(C)CC(=O)N[C@H](C(=O)N[C@H](C(=O)N[C@@H](CC(C)C)[C@@H](O)CC(=O)N[C@@H](C)C(=O)N[C@@H](CC(C)C)[C@@H](O)CC(=O)O)C(C)C)C(C)C (Isovaleryl-VV[Sta]A[Sta]-OH)
not listed: [9]
inactive: all other assays above

Cn1c(NCCN(CCO)CCCc2ccc([N+](=O)[O-])cc2)cc(=O)n(C)c1=O
inactive: [1]

NNc1nncc2ccccc12
inactive: [1] | [2] | [3] | [4] | [7]

CC(=O)NC[C@H]1CN(c2ccc(N3CCOCC3)c(F)c2)C(=O)O1
active: [1] 18.7 µM
inactive: [2] | [3] | [4] | [7] | [9]

O=C(O)CCNC(=O)c1ccc(N=Nc2ccc(O)c(C(=O)O)c2)cc1
inactive: [1] | [2] | [3] | [4] | [7] | [9]

CN(C)c1ccc(O)c2c1C[C@H]1C[C@H]3[C@H](N(C)C)C(=O)C(C(N)=O)=C(O)[C@@]3(O)C(=O)C1=C2O
active: [1] 16.6 µM | [9] 13.2 µM | [10] 20.9 µM
not listed: [6] | [7]
inactive: all other assays above

C[C@H](Cn1cnc2c(N)ncnc21)OCP(=O)(O)O
not listed: [6] | [9] | [10]
inactive: all other assays above

O=C(O)c1cccnc1Nc1cccc(C(F)(F)F)c1
inactive: [1] | [2] | [3] | [4] | [7] | [9]

CC1=C(C(=O)O)N2C(=O)[C@@H](NC(=O)[C@H](N)C3=CCC=CC3)[C@H]2SC1
inactive: [1] | [3] | [4] | [6] | [7] | [9]

Cc1cc(=O)c2c(O)c3c(O)cc(=O)c4c3c3c(cc(O)c1c23)C(C)(C)C=4O
active: [1] 2.96 µM | [2] 3.32 µM | [3] 14.8 µM | [6] 0.372 µM | [7] 0.235 µM | [8] 5.9 µM | [9] 0.418 µM

COc1c2occc2cc2ccc(=O)oc12
inactive: [1] | [3] | [4] | [6] | [7] | [8]

c1ccc2[nH]c(-c3cscn3)nc2c1
inactive: [1] | [2] | [4] | [7] | [9]

CCCCN(CCCC)CCC(O)c1cc2c(Cl)cc(Cl)cc2c2cc(C(F)(F)F)ccc12 (stereo unspecified)
active: [9] 18.7 µM
inactive: [1] | [2] | [3]

CCOc1cc(CC(=O)N[C@@H](CC(C)C)c2ccccc2N2CCCCC2)ccc1C(=O)O
inactive: [1] | [2] | [7] | [9]

O=P(O)(O)C(O)(Cn1ccnc1)P(=O)(O)O
inactive: [1] | [3] | [4] | [6] | [7]

CCCc1cc(=O)[nH]c(=S)[nH]1
inactive: [1] | [2] | [4] | [7] | [8]

O=c1cc(N2CCOCC2)oc2c(-c3ccccc3)cccc12
inactive: [2] | [3] | [4]
active: [1] 18.7 µM | [10] 16.6 µM
